# The supplement of paper PMC4466140
# How the values were obtained:
# Assay in all cases: SPOT peptide array binding signal intensity (averaged, normalized) (arbitrary units (background-subtracted, floor 0; scale differs between SH3 domains)); higher = stronger binding of the SH3 domain to the peptide
# [1] = molecular target: AgAbp1
# Outline: (§1)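 Binding signal is given in arbitrary units that differ between domains and is the normalized, background-subtracted spot intensity averaged across replicates. Each GST-SH3 fusion from one of four yeast species was made in E. coli BL21(DE3), purified on glutathione Sepharose and incubated at 10 μg/ml overnight at 4°C on cellulose-bound synthetic 15-mer peptides in which cysteines were replaced by serines. Detection used anti-GST antibody, an HRP anti-mouse secondary and luminol, followed by imaging and Genespotter quantification.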
# [2] = molecular target: AgBbc1
# Outline: as §1
# [3] = molecular target: AgBem1-D1
# Outline: as §1
# [4] = molecular target: AgBzz1-D1
# Outline: as §1
# [5] = molecular target: AgBzz1-D2
# Outline: as §1
# [6] = molecular target: AgCyk3
# Outline: as §1
# [7] = molecular target: AgFus1
# Outline: as §1
# [8] = molecular target: AgHof1
# Outline: as §1
# [9] = molecular target: AgHse1
# Outline: as §1
# [10] = molecular target: AgLsb1
# Outline: as §1
# [11] = molecular target: AgLsb4
# Outline: as §1
# [12] = molecular target: AgMyo5
# Outline: as §1
# [13] = molecular target: AgNbp2
# Outline: as §1
# [14] = molecular target: AgRvs167
# Outline: as §1
# [15] = molecular target: AgSho1
# Outline: as §1
# [16] = molecular target: AgSla1-D1-D2
# Outline: as §1
# [17] = molecular target: AgSla1-D3
# Outline: as §1
# [18] = molecular target: CaAbp1-D1
# Outline: as §1
# [19] = molecular target: CaAbp1-D2
# Outline: as §1
# [20] = molecular target: CaBbc1
# Outline: as §1
# [21] = molecular target: CaBem1-D1
# Outline: as §1
# [22] = molecular target: CaBzz1-D1
# Outline: as §1
# [23] = molecular target: CaBzz1-D2
# Outline: as §1
# [24] = molecular target: CaCyk3
# Outline: as §1
# [25] = molecular target: CaFus1
# Outline: as §1
# [26] = molecular target: CaHof1
# Outline: as §1
# [27] = molecular target: CaHse1
# Outline: as §1
# [28] = molecular target: CaLsb1
# Outline: as §1
# [29] = molecular target: CaLsb4
# Outline: as §1
# [30] = molecular target: CaMyo5
# Outline: as §1
# [31] = molecular target: CaNbp2
# Outline: as §1
# [32] = molecular target: CaRvs167
# Outline: as §1
# [33] = molecular target: CaRvs167-3
# Outline: as §1
# [34] = molecular target: CaSho1
# Outline: as §1
# [35] = molecular target: CaSla1-D1-D2
# Outline: as §1
# [36] = molecular target: CaSla1-D3
# Outline: as §1
# [37] = molecular target: ScAbp1
# Outline: as §1
# [38] = molecular target: ScBbc1
# Outline: as §1
# [39] = molecular target: ScBem1-D1
# Outline: as §1
# [40] = molecular target: ScBzz1-D1
# Outline: as §1
# [41] = molecular target: ScBzz1-D2
# Outline: as §1
# [42] = molecular target: ScCyk3
# Outline: as §1
# [43] = molecular target: ScFus1
# Outline: as §1
# [44] = molecular target: ScHof1
# Outline: as §1
# [45] = molecular target: ScHse1
# Outline: as §1
# [46] = molecular target: ScLsb1
# Outline: as §1
# [47] = molecular target: ScLsb2
# Outline: as §1
# [48] = molecular target: ScLsb3
# Outline: as §1
# [49] = molecular target: ScLsb4
# Outline: as §1
# [50] = molecular target: ScMyo3
# Outline: as §1
# [51] = molecular target: ScMyo5
# Outline: as §1
# [52] = molecular target: ScNbp2
# Outline: as §1
# [53] = molecular target: ScPex13
# Outline: as §1
# [54] = molecular target: ScRvs167
# Outline: as §1
# [55] = molecular target: ScSho1
# Outline: as §1
# [56] = molecular target: ScSla1-D1-D2
# Outline: as §1
# [57] = molecular target: ScSla1-D3
# Outline: as §1
# [58] = molecular target: SpAbp1-D1
# Outline: as §1
# [59] = molecular target: SpBbc1
# Outline: as §1
# [60] = molecular target: SpBzz1-D1
# Outline: as §1
# [61] = molecular target: SpBzz1-D2
# Outline: as §1
# [62] = molecular target: SpCyk3
# Outline: as §1
# [63] = molecular target: SpHof1
# Outline: as §1
# [64] = molecular target: SpHof1-2
# Outline: as §1
# [65] = molecular target: SpHof1-3
# Outline: as §1
# [66] = molecular target: SpHse1
# Outline: as §1
# [67] = molecular target: SpLsb1
# Outline: as §1
# [68] = molecular target: SpLsb4
# Outline: as §1
# [69] = molecular target: SpMyo1
# Outline: as §1
# [70] = molecular target: SpNbp2
# Outline: as §1
# [71] = molecular target: SpPex13
# Outline: as §1
# [72] = molecular target: SpRvs167
# Outline: as §1
# [73] = molecular target: SpSla1-D1-D2
# Outline: as §1
# [74] = molecular target: SpSla1-D3
# Outline: as §1
binder,measurement,setting,value
QTMRQAPKRPDADVA,SPOT peptide array binding signal intensity,[1],17
same,SPOT peptide array binding signal intensity,[2],170
same,SPOT peptide array binding signal intensity,[3],369
same,SPOT peptide array binding signal intensity,[4],11
same,SPOT peptide array binding signal intensity,[5],10
same,SPOT peptide array binding signal intensity,[6],≤ 0
same,SPOT peptide array binding signal intensity,[7],728
same,SPOT peptide array binding signal intensity,[8],9
same,SPOT peptide array binding signal intensity,[9],132
same,SPOT peptide array binding signal intensity,[10],48.8
same,SPOT peptide array binding signal intensity,[11],36
same,SPOT peptide array binding signal intensity,[12],18.8
same,SPOT peptide array binding signal intensity,[13],2740
same,SPOT peptide array binding signal intensity,[14],20.3
same,SPOT peptide array binding signal intensity,[15],684
same,SPOT peptide array binding signal intensity,[16],9
same,SPOT peptide array binding signal intensity,[17],14.8
same,SPOT peptide array binding signal intensity,[18],144
same,SPOT peptide array binding signal intensity,[19],292
same,SPOT peptide array binding signal intensity,[20],942
same,SPOT peptide array binding signal intensity,[21],565
same,SPOT peptide array binding signal intensity,[22],458
same,SPOT peptide array binding signal intensity,[23],286
same,SPOT peptide array binding signal intensity,[24],35
same,SPOT peptide array binding signal intensity,[25],1110
same,SPOT peptide array binding signal intensity,[26],1
same,SPOT peptide array binding signal intensity,[27],146
same,SPOT peptide array binding signal intensity,[28],18.2
same,SPOT peptide array binding signal intensity,[29],910
same,SPOT peptide array binding signal intensity,[30],56.2
same,SPOT peptide array binding signal intensity,[31],1450
same,SPOT peptide array binding signal intensity,[32],163
same,SPOT peptide array binding signal intensity,[33],0.75
same,SPOT peptide array binding signal intensity,[34],1860
same,SPOT peptide array binding signal intensity,[35],553
same,SPOT peptide array binding signal intensity,[36],650
same,SPOT peptide array binding signal intensity,[37],7
same,SPOT peptide array binding signal intensity,[38],68.5
same,SPOT peptide array binding signal intensity,[39],1
same,SPOT peptide array binding signal intensity,[40],6
same,SPOT peptide array binding signal intensity,[41],27
same,SPOT peptide array binding signal intensity,[42],4
same,SPOT peptide array binding signal intensity,[43],1110
same,SPOT peptide array binding signal intensity,[44],0.5
same,SPOT peptide array binding signal intensity,[45],84.5
same,SPOT peptide array binding signal intensity,[46],78
same,SPOT peptide array binding signal intensity,[47],29.5
same,SPOT peptide array binding signal intensity,[48],961
same,SPOT peptide array binding signal intensity,[49],524
same,SPOT peptide array binding signal intensity,[50],227
same,SPOT peptide array binding signal intensity,[51],47.5
same,SPOT peptide array binding signal intensity,[52],3190
same,SPOT peptide array binding signal intensity,[53],766
same,SPOT peptide array binding signal intensity,[54],136
same,SPOT peptide array binding signal intensity,[55],930
same,SPOT peptide array binding signal intensity,[56],690
same,SPOT peptide array binding signal intensity,[57],700
same,SPOT peptide array binding signal intensity,[58],66
same,SPOT peptide array binding signal intensity,[59],42.5
same,SPOT peptide array binding signal intensity,[60],188
same,SPOT peptide array binding signal intensity,[61],512
same,SPOT peptide array binding signal intensity,[62],3
same,SPOT peptide array binding signal intensity,[63],51.5
same,SPOT peptide array binding signal intensity,[64],27.5
same,SPOT peptide array binding signal intensity,[65],32.8
same,SPOT peptide array binding signal intensity,[66],240
same,SPOT peptide array binding signal intensity,[67],34
same,SPOT peptide array binding signal intensity,[68],990
same,SPOT peptide array binding signal intensity,[69],229
same,SPOT peptide array binding signal intensity,[70],847
same,SPOT peptide array binding signal intensity,[71],35
same,SPOT peptide array binding signal intensity,[72],188
same,SPOT peptide array binding signal intensity,[73],11
same,SPOT peptide array binding signal intensity,[74],491
